Results from publication PMC7862700, “An all-to-all approach to the identification of sequence-specific readers for epigenetic DNA modifications on cytosine”.

Legend:
Test in all cases: DAPPL (digital affinity profiling via proximity ligation, sequencing); 10 mM Tris-HCl pH 7.5, 50 mM NaCl, 1 mM DTT, 4% glycerol, room temperature, 30 min; GST-TFs on glutathione beads, 16-mer random dsDNA library, 0.1% formaldehyde crosslink after washing; high values mean tight binding
FLI1 = molecular target: T1, FLI1 (Homo sapiens, UniProt Q01543 1-452); settings: protein: recombinant; tags: N-terminal GST; dsDNA, one strand shown
T1 sequence: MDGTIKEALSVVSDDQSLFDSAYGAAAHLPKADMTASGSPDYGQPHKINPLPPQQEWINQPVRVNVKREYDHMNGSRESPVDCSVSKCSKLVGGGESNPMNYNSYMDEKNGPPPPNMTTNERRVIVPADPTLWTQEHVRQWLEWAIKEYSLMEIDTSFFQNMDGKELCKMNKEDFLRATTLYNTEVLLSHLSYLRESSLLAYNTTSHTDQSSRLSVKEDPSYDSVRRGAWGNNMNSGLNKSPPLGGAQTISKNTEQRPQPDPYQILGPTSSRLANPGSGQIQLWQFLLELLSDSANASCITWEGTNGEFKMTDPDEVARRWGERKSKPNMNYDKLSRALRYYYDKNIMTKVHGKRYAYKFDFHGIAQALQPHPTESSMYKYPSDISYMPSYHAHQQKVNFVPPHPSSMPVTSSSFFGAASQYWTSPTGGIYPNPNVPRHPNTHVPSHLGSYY
In short: (§1)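 The binding signal reported is, for every hexamer, its read frequency for a factor over its read frequency for the tag-only sample. Reads came from pools of yeast-expressed, GST-fused human transcription factors on glutathione beads, barcoded with DNA and mixed with that sample, which were incubated with 200 nmole of a random double-stranded 16-mer DNA library in Tris/NaCl/DTT/glycerol buffer at room temperature for 30 min. After washing, the pools were crosslinked with 0.1% formaldehyde, proximity-ligated with BsaI/T4 ligase for 1 h at 37 °C, PCR-amplified and sequenced on an Illumina NextSeq500.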

ELK1 = molecular target: T2, ELK1 (Homo sapiens, UniProt P19419 1-428); settings: protein: recombinant; tags: N-terminal GST; dsDNA, one strand shown
T2 sequence: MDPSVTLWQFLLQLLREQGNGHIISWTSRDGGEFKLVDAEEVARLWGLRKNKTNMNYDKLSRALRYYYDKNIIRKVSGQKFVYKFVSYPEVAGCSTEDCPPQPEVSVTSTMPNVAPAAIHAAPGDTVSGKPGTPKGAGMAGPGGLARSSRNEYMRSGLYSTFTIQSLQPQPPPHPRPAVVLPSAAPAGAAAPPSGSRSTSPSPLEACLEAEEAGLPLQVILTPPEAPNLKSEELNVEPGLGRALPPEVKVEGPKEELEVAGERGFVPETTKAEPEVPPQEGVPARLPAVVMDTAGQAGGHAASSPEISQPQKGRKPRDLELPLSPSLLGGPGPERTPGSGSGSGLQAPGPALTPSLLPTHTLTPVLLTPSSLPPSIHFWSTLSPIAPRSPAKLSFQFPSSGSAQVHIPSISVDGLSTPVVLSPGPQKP
In short: as §1

GABPA = molecular target: T3, GABPA (Homo sapiens, UniProt Q06546 1-454); settings: protein: recombinant; tags: N-terminal GST; dsDNA, one strand shown
T3 sequence: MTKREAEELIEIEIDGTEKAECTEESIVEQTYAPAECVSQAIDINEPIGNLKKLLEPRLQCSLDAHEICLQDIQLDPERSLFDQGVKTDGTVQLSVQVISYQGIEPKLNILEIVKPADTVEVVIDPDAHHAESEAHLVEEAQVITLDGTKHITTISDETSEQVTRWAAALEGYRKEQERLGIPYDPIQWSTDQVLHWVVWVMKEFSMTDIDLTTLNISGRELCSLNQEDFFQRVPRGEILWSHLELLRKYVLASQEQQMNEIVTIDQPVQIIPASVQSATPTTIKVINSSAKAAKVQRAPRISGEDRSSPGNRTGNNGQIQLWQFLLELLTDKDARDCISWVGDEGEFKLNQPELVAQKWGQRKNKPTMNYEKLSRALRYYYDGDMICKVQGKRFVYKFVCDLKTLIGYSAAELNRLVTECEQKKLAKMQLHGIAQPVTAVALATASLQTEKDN
In short: as §1

ERG = molecular target: T4, ERG (Homo sapiens, UniProt P11308 1-479); settings: protein: recombinant; tags: N-terminal GST; dsDNA, one strand shown
T4 sequence: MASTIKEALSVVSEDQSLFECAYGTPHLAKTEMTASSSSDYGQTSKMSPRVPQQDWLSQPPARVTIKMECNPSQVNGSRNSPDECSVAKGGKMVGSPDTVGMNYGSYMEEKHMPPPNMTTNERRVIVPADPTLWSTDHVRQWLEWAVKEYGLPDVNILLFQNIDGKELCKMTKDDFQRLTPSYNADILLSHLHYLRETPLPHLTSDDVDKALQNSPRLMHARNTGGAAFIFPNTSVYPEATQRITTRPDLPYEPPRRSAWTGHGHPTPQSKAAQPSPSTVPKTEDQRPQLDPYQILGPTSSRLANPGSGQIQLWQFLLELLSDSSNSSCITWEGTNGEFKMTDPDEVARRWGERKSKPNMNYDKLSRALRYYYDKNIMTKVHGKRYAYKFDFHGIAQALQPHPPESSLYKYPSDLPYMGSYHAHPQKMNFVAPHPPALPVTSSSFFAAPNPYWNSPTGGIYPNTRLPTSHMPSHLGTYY
In short: as §1

ELF1 = ELF1 (Homo sapiens, UniProt P32519 1-619); settings: protein: recombinant; tags: N-terminal GST; dsDNA, one strand shown
ELF1, sequence (P32519 whole entry): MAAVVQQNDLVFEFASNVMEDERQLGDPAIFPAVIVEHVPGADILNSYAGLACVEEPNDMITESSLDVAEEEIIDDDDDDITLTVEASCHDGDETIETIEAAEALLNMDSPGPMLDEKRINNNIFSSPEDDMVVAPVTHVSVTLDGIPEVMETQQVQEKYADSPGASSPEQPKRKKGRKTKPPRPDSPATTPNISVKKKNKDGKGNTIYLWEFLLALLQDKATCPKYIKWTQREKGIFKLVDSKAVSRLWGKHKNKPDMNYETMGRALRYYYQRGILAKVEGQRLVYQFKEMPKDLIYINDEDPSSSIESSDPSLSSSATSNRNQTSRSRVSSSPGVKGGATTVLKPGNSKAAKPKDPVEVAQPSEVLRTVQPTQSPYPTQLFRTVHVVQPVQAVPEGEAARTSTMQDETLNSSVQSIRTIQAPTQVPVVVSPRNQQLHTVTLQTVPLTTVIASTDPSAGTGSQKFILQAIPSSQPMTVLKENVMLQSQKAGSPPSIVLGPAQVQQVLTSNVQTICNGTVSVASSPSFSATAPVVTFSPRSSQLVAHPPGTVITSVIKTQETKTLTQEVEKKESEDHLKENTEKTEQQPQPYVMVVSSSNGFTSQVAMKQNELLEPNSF
In short: as §1

EHF = molecular target: T5, EHF (Homo sapiens, UniProt Q9NZC4 1-300); settings: protein: recombinant; tags: N-terminal GST; dsDNA, one strand shown
T5 sequence: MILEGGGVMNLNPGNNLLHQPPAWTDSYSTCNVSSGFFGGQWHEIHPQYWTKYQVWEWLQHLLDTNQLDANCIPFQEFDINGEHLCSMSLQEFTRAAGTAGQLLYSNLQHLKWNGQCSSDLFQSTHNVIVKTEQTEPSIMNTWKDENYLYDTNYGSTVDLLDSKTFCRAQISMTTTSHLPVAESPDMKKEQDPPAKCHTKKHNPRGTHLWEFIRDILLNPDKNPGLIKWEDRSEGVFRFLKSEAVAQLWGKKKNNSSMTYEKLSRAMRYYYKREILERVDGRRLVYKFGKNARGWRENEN
In short: as §1

SPI1 = SPI1 (Homo sapiens, UniProt P17947 1-270); settings: protein: recombinant; tags: N-terminal GST; dsDNA, one strand shown
In short: as §1

SPIB = SPIB (Homo sapiens, UniProt Q01892 1-262); settings: protein: recombinant; tags: N-terminal GST; dsDNA, one strand shown
SPIB, sequence (Q01892 whole entry): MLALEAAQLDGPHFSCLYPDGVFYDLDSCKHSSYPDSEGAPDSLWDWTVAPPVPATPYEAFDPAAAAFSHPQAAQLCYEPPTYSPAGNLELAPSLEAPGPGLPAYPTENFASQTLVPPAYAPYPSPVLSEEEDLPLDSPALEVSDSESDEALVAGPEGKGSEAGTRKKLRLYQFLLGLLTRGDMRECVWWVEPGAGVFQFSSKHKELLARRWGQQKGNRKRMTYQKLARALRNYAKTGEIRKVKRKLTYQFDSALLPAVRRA
In short: as §1

ELK3 = molecular target: T6, ELK3 (Homo sapiens, UniProt P41970 1-407); settings: protein: recombinant; tags: N-terminal GST; dsDNA, one strand shown
T6 sequence: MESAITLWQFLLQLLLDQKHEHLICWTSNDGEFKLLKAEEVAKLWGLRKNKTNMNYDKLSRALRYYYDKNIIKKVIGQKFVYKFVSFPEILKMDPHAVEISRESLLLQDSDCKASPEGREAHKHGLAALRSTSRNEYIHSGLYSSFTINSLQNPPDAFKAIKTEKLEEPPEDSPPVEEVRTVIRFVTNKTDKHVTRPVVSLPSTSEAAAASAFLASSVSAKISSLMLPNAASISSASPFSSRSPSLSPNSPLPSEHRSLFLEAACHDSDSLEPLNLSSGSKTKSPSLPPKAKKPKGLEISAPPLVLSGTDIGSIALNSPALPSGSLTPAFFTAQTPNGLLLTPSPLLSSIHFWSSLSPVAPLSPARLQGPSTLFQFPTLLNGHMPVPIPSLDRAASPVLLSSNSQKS
In short: as §1

FEV = molecular target: T7, FEV (Homo sapiens, UniProt Q99581 1-238); settings: protein: recombinant; tags: N-terminal GST; dsDNA, one strand shown
T7 sequence: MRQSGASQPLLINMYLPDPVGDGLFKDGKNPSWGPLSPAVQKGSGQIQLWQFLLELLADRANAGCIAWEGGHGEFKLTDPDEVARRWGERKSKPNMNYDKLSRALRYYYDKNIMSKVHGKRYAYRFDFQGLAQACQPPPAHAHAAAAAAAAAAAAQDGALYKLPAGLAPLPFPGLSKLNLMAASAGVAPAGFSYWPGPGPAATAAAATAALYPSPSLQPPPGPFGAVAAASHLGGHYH
In short: as §1

ETV5 = ETV5 (Homo sapiens, UniProt P41161 1-510); settings: protein: recombinant; tags: N-terminal GST; dsDNA, one strand shown
ETV5, sequence (P41161 whole entry): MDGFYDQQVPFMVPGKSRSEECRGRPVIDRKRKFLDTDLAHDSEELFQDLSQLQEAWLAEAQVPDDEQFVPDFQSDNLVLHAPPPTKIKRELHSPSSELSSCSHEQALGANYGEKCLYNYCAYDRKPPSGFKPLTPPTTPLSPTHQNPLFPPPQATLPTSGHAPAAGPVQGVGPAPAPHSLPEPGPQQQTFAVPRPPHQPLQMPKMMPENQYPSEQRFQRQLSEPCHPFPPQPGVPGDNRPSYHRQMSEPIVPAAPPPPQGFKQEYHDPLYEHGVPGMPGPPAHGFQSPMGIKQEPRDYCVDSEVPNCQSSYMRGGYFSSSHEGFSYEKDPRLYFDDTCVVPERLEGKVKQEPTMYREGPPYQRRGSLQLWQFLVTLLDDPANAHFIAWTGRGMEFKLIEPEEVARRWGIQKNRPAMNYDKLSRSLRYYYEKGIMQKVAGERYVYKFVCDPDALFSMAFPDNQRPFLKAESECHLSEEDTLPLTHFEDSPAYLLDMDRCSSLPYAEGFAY
In short: as §1

HSF1 = HSF1 (Homo sapiens, UniProt Q00613 1-529); settings: protein: recombinant; tags: N-terminal GST; chain copies: 3; dsDNA, one strand shown
HSF1, sequence (Q00613 whole entry): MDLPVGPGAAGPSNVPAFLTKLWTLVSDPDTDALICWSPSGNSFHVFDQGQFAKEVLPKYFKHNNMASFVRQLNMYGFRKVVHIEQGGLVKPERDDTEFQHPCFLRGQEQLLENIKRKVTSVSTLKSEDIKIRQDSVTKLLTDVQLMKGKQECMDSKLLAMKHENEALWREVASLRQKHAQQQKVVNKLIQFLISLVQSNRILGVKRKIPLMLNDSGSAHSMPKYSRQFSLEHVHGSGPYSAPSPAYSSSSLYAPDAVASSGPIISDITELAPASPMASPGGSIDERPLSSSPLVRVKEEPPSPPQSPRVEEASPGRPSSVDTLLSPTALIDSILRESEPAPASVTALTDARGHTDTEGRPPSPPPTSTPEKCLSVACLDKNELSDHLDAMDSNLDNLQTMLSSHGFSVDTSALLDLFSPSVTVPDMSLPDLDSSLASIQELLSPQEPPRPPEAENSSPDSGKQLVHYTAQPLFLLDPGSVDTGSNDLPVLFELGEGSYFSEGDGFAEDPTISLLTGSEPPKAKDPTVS
In short: as §1

SPIC = molecular target: T8, SPIC (Homo sapiens, UniProt Q8N5J4 1-248); settings: protein: recombinant; tags: N-terminal GST; dsDNA, one strand shown
T8 sequence: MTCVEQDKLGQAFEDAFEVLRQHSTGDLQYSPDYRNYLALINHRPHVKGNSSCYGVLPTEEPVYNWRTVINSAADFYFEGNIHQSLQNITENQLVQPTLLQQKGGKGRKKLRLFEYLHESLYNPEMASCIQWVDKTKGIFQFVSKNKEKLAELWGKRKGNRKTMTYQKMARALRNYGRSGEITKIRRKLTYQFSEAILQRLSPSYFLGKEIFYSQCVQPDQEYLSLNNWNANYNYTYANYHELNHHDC
In short: as §1

ELF4 = ELF4 (Homo sapiens, UniProt Q99607 1-663); settings: protein: recombinant; tags: N-terminal GST; dsDNA, one strand shown
ELF4, sequence (Q99607 whole entry): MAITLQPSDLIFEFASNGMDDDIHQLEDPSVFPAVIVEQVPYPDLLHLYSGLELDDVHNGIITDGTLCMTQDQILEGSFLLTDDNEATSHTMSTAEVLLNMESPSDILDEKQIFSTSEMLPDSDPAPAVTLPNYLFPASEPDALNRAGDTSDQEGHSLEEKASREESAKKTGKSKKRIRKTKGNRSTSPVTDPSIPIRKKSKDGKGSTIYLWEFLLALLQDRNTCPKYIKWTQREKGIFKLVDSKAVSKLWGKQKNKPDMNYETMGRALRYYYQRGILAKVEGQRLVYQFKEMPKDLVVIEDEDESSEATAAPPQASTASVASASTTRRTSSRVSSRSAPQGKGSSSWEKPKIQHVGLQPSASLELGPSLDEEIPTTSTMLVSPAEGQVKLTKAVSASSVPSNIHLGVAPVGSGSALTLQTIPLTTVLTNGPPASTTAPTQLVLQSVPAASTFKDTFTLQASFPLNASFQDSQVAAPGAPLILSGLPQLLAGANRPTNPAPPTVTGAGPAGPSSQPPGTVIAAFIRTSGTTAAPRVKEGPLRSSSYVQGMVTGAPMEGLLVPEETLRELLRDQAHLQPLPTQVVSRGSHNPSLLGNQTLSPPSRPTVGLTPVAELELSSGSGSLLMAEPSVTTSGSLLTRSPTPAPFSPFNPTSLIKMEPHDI
In short: as §1

ELK4 = molecular target: T9, ELK4 (Homo sapiens, UniProt P28324-2 1-405); settings: protein: recombinant; tags: N-terminal GST; dsDNA, one strand shown
T9 sequence: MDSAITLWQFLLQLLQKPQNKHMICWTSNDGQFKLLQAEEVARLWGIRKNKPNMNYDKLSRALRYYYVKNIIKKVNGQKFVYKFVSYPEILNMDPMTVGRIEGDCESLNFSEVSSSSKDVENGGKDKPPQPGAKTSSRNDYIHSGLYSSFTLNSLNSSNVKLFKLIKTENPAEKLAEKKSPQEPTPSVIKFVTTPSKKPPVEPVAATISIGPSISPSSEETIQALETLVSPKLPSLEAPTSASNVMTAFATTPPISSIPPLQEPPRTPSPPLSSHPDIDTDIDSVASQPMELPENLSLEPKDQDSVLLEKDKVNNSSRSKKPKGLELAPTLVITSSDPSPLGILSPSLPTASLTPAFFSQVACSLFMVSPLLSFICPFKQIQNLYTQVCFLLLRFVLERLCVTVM
In short: as §1

ETV2 = molecular target: T10, ETV2 (Homo sapiens, UniProt O00321 1-342); settings: protein: recombinant; tags: N-terminal GST; dsDNA, one strand shown
T10 sequence: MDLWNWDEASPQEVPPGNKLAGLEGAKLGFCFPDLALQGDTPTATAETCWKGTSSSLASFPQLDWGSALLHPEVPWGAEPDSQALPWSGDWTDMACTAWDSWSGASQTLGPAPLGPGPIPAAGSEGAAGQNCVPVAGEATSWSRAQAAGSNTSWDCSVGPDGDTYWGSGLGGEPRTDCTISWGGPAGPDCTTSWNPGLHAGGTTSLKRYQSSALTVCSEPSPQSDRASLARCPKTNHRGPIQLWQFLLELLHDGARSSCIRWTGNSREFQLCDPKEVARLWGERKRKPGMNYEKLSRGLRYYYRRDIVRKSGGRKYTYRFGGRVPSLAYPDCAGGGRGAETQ
In short: as §1

CRX = CRX (Homo sapiens, UniProt O43186 1-299); settings: protein: recombinant; tags: N-terminal GST; dsDNA, one strand shown
CRX, sequence (O43186 whole entry): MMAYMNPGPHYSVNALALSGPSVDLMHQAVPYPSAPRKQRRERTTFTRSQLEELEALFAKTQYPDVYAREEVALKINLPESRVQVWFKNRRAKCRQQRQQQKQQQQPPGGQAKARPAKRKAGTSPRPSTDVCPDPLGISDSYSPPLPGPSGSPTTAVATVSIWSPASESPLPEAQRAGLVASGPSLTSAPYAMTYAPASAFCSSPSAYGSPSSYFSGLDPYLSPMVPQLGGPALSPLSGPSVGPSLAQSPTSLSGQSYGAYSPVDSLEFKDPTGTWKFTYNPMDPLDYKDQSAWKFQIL
In short: as §1

ETV1 = ETV1 (Homo sapiens, UniProt P50549 1-477); settings: protein: recombinant; tags: N-terminal GST; dsDNA, one strand shown
ETV1, sequence (P50549 whole entry): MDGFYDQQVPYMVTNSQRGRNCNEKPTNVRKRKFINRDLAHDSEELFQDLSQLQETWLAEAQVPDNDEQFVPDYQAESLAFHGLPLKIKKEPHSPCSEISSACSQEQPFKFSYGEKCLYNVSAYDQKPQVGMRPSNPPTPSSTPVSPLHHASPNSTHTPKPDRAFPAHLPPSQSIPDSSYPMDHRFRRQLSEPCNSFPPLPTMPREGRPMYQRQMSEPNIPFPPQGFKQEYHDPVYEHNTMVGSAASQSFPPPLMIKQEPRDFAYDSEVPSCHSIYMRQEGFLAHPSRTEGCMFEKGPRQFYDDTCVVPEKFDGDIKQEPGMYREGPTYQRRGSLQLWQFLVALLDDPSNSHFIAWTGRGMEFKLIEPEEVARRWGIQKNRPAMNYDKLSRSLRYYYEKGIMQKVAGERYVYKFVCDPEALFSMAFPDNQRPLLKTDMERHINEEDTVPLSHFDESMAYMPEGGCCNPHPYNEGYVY
In short: as §1

Sequence	binding signal (FLI1)	binding signal (ELK1)	binding signal (GABPA)	binding signal (ERG)	binding signal (ELF1)	binding signal (EHF)	binding signal (SPI1)	binding signal (SPIB)	binding signal (ELK3)	binding signal (FEV)	binding signal (ETV5)	binding signal (HSF1)	binding signal (SPIC)	binding signal (ELF4)	binding signal (ELK4)	binding signal (ETV2)	binding signal (CRX)	binding signal (ETV1)
TTTGGC	1.33 fold enrichment (6-mer frequency, TF over GST control)	1.27 fold enrichment (6-mer frequency, TF over GST control)	1.25 fold enrichment (6-mer frequency, TF over GST control)	1.12 fold enrichment (6-mer frequency, TF over GST control)	1.27 fold enrichment (6-mer frequency, TF over GST control)	1.2 fold enrichment (6-mer frequency, TF over GST control)	1.22 fold enrichment (6-mer frequency, TF over GST control)	1.29 fold enrichment (6-mer frequency, TF over GST control)	1.1 fold enrichment (6-mer frequency, TF over GST control)	1.27 fold enrichment (6-mer frequency, TF over GST control)	1.32 fold enrichment (6-mer frequency, TF over GST control)	1.23 fold enrichment (6-mer frequency, TF over GST control)	1.45 fold enrichment (6-mer frequency, TF over GST control)	1.26 fold enrichment (6-mer frequency, TF over GST control)	1.23 fold enrichment (6-mer frequency, TF over GST control)	1.31 fold enrichment (6-mer frequency, TF over GST control)	1.49 fold enrichment (6-mer frequency, TF over GST control)	1.22 fold enrichment (6-mer frequency, TF over GST control)
AAGCAC	1.14 fold enrichment (6-mer frequency, TF over GST control)	1.14 fold enrichment (6-mer frequency, TF over GST control)	1.15 fold enrichment (6-mer frequency, TF over GST control)	1.19 fold enrichment (6-mer frequency, TF over GST control)	1.18 fold enrichment (6-mer frequency, TF over GST control)	1.07 fold enrichment (6-mer frequency, TF over GST control)	1.18 fold enrichment (6-mer frequency, TF over GST control)	1.18 fold enrichment (6-mer frequency, TF over GST control)	1.31 fold enrichment (6-mer frequency, TF over GST control)	1.23 fold enrichment (6-mer frequency, TF over GST control)	1.12 fold enrichment (6-mer frequency, TF over GST control)	1.04 fold enrichment (6-mer frequency, TF over GST control)	1.09 fold enrichment (6-mer frequency, TF over GST control)	1.2 fold enrichment (6-mer frequency, TF over GST control)	1.12 fold enrichment (6-mer frequency, TF over GST control)	1.22 fold enrichment (6-mer frequency, TF over GST control)	1.09 fold enrichment (6-mer frequency, TF over GST control)	1.14 fold enrichment (6-mer frequency, TF over GST control)
